Laboratory results: PubChem BioAssay (EPA / NIEHS)
Where a structure was tested more than once in an assay, its records may differ in their call. The source made the active and inactive calls. How the source made its calls: active means hit-call score of the fitted dose curve at least 0.9, where 1 is the maximum; inactive means score below 0.9.

How the values were obtained:
[1] = read-out: Urokinase-type plasminogen activator receptor (uPAR), PLAUR (gene 5329); test: BSK_4H_uPAR: BioMAP Diversity Plus: 4H Assay for Urokinase-type plasminogen activator receptor (uPAR) Biomarker Activity (AID 2283030); conditions: primary human endothelial cells (HUVEC); actives raise or lower the signal
Method in brief: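 Cell-surface uPAR ELISA signal, measured 24 h after dosing human umbilical vein endothelial cells, was analyzed with bidirectional fitting relative to DMSO. Parallel SRB staining of total protein tracked overt cytotoxicity.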

[2] = read-out: Vascular endothelial growth factor receptor 2 (Homo sapiens) (UniProt P35968); test: BSK_4H_VEGFRII: BioMAP Diversity Plus: 4H Assay for Vascular endothelial growth factor receptor 2 (VEGFR2) Biomarker Activity (AID 2283031); conditions: primary human endothelial cells (HUVEC); actives raise or lower the signal;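 on AC50: cell-surface VEGFR2 protein level quantified by ELISA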
Method in brief: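 ELISA read-out of VEGFRII in primary human umbilical vein endothelium, taken 24 h after chemical treatment. Responses are expressed relative to DMSO, with bidirectional fitting.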

[3] = read-out: Human Leukocyte Antigen - DR isotype (HLADR), HLA-DRA (gene 3122); test: BSK_BE3C_HLADR: BioMAP Diversity Plus: BE3C Assay for Human Leukocyte Antigen - DR isotype (HLADR) Biomarker Activity (AID 2283032); conditions: primary human bronchial epithelial cells; actives raise or lower the signal
Method in brief: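 Cell-surface HLA-DR ELISA readout at 24 h after dosing in the BE3C primary human lung bronchial epithelial system; gain or loss of signal against DMSO, with parallel sulforhodamine B staining of total protein for overt cytotoxicity.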

[4] = read-out: Vascular cell adhesion molecule 1 (VCAM1), VCAM1 (gene 7412); test: BSK_4H_VCAM1: BioMAP Diversity Plus: 4H Assay for Vascular cell adhesion molecule 1 (VCAM1) Biomarker Activity (AID 2283033); conditions: primary human endothelial cells (HUVEC); actives raise or lower the signal
Method in brief: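 VCAM-1 ELISA read 24 h after chemical dosing of HUVEC in the BioMAP 4H system, with gain or loss of signal fitted relative to DMSO. Parallel SRB staining (560 nm) checked overt cytotoxicity.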

[5] = read-out: Interferon-gamma inducible Protein 10 (IP10), CXCL10 (gene 3627); test: BSK_BE3C_IP10: BioMAP Diversity Plus: BE3C Assay for Interferon-gamma inducible Protein 10 (IP10) Biomarker Activity (AID 2283034); conditions: primary human bronchial epithelial cells; actives raise or lower the signal
Method in brief: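 IP-10 quantified by ELISA in human primary bronchial epithelial cell cultures at 24 hours post-dosing. Gain or loss of signal fitted relative to DMSO; parallel SRB staining assessed overt cytotoxicity.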

[6] = read-out: Transforming growth factor beta 1 (TGFb1), TGFB1 (gene 7040); test: BSK_BE3C_TGFb1: BioMAP Diversity Plus: BE3C Assay for Transforming growth factor beta 1 (TGFb1) Biomarker Activity (AID 2283036); conditions: primary human bronchial epithelial cells; actives raise or lower the signal
Method in brief: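 ELISA readout of TGF-b1 from human lung bronchial epithelial primary cells, taken 24 h post-treatment. Gain or loss of signal fitted relative to DMSO baseline, with parallel SRB staining for overt cytotoxicity.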

[7] = read-out: Plasminogen activator inhibitor-1 (PAI1), SERPINE1 (gene 5054); test: BSK_BE3C_PAI1: BioMAP Diversity Plus: BE3C Assay for Plasminogen activator inhibitor-1 (PAI1) Biomarker Activity (AID 2283037); conditions: primary human bronchial epithelial cells; actives raise or lower the signal
Method in brief: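 PAI-1 was measured by ELISA in human primary bronchial epithelial cultures 24 h after chemical dosing, with cytotoxicity checked by SRB total-protein staining in parallel cultures. Activity was fitted in both directions relative to DMSO.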

[8] = read-out: urokinase plasminogen activator (uPA), PLAU (gene 5328); test: BSK_BE3C_uPA: BioMAP Diversity Plus: BE3C Assay for urokinase plasminogen activator (uPA) Biomarker Activity (AID 2283038); conditions: primary human bronchial epithelial cells; actives raise or lower the signal
Method in brief: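 Bronchial epithelial cells (human, primary); chemical 24 h; uPA by ELISA; bidirectional fit vs DMSO. SRB (0.1%, after 10% TCA fixation, 560 nm) in parallel cultures for cytotoxicity.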

[9] = read-out: Urokinase-type plasminogen activator receptor (uPAR), PLAUR (gene 5329); test: BSK_BE3C_uPAR: BioMAP Diversity Plus: BE3C Assay for Urokinase-type plasminogen activator receptor (uPAR) Biomarker Activity (AID 2283039); conditions: primary human bronchial epithelial cells; actives raise or lower the signal
Method in brief: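 uPAR levels were measured by ELISA after 24 h compound treatment of primary human bronchial epithelial cells, fitted in both directions relative to DMSO. Parallel SRB staining served as the cytotoxicity read-out.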

[10] = read-out: Interleukin-6 (IL6), IL6 (gene 3569); test: BSK_CASM3C_IL6: BioMAP Diversity Plus: CASM3C Assay for Interleukin-6 (IL6) Biomarker Activity for (AID 2283040); conditions: primary human coronary artery smooth muscle cells; actives raise or lower the signal
[11] = read-out: Tissue plasminogen activator (tPA), PLAT (gene 5327); test: BSK_BE3C_tPA: BioMAP Diversity Plus: BE3C Assay for Tissue plasminogen activator (tPA) Biomarker Activity (AID 2283041); conditions: primary human bronchial epithelial cells; actives raise or lower the signal
Method in brief: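 tPA measured by ELISA 24 h after dosing human primary bronchial epithelial cells (BE3C system). Changes in either direction were fitted against DMSO. Parallel cultures were stained with SRB to flag overt cytotoxicity.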

[12] = read-out: Interleukin-8 (IL8), CXCL8 (gene 3576); test: BSK_CASM3C_IL8: BioMAP Diversity Plus: CASM3C Assay for Interleukin-8 (IL8) Biomarker Activity (AID 2283042); conditions: primary human coronary artery smooth muscle cells; actives raise or lower the signal;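 further: IL-8 protein level quantified by ELISA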
[13] = read-out: Human Leukocyte Antigen - DR isotype (HLADR), HLA-DRA (gene 3122); test: BSK_CASM3C_HLADR: BioMAP Diversity Plus: CASM3C Assay for Human Leukocyte Antigen - DR isotype (HLADR) Biomarker Activity (AID 2283043); conditions: primary human coronary artery smooth muscle cells; actives raise or lower the signal;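 further: cell-surface HLA-DR protein level quantified by ELISA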
[14] = read-out: Macrophage colony-stimulating factor (MCSF), CSF1 (gene 1435); test: BSK_CASM3C_MCSF: BioMAP Diversity Plus: CASM3C Assay for Macrophage colony-stimulating factor (MCSF) Biomarker Activity (AID 2283044); conditions: primary human coronary artery smooth muscle cells; actives raise or lower the signal;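 further: M-CSF protein amount quantified by ELISA after 24 h exposure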
[15] = read-out: Low-density lipoprotein receptor (LDLR), LDLR (gene 3949); test: BSK_CASM3C_LDLR: BioMAP Diversity Plus: CASM3C Assay for Low-density lipoprotein receptor (LDLR) Biomarker Activity (AID 2283045); conditions: primary human coronary artery smooth muscle cells; actives raise or lower the signal;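 further: LDLR protein level on the cell surface quantified by ELISA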
[16] = read-out: Monocyte Chemoattractant Protein-1 (MCP1), CCL2 (gene 6347); test: BSK_CASM3C_MCP1: BioMAP Diversity Plus: CASM3C Assay for Monocyte Chemoattractant Protein-1 (MCP1) Biomarker Activity (AID 2283046); conditions: primary human coronary artery smooth muscle cells; actives raise or lower the signal;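 further: MCP-1 level quantified by ELISA 24 h after dosing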
[17] = BSK_CASM3C_Proliferation: Cell Proliferation Assessment in the BioMAP Diversity Plus: CASM3C Assay (AID 2283047); conditions: primary human coronary artery smooth muscle cells;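 further: sulforhodamine B total protein stain as relative cell number at 560 nm; sub-confluent cells exposed 48 h before staining; fitted both ways against DMSO so gain or loss of cell number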
[18] = read-out: Monokine induced gamma interferon (MIG), CXCL9 (gene 4283); test: BSK_CASM3C_MIG: BioMAP Diversity Plus: CASM3C Assay for Monokine induced gamma interferon (MIG) Biomarker Activity (AID 2283048); conditions: primary human coronary artery smooth muscle cells; actives raise or lower the signal;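 further: MIG protein level measured by ELISA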
[19] = read-out: serum amyloid A (SAA), SAA1 (gene 6288); test: BSK_CASM3C_SAA: BioMAP Diversity Plus: CASM3C Assay for serum amyloid A (SAA) Biomarker Activity (AID 2283049); conditions: primary human coronary artery smooth muscle cells; actives raise or lower the signal;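 further: SAA protein level quantified by ELISA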
[20] = read-out: Monokine induced gamma interferon (MIG), CXCL9 (gene 4283); test: BSK_BE3C_MIG: BioMAP Diversity Plus: BE3C Assay for Monokine induced gamma interferon (MIG) Biomarker Activity (AID 2283035); conditions: primary human bronchial epithelial cells; actives raise or lower the signal
Method in brief: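 hu bronchial epithelial 1° cells, 24 h cpd; MIG by ELISA; bidirectional fit, DMSO = baseline.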

Measured: AC50

Nc1cc([N+](=O)[O-])cc(Cl)c1O
active: [5] 3.97 µM
not listed: [20]
inactive: all other assays above

O=S(=O)(OCC(F)(F)F)C(F)(F)C(F)(F)C(F)(F)C(F)(F)F
active: [18] 30 µM | [19] 0.653 µM
inactive: [1] | [2] | [3] | [4] | [5] | [7] | [8] | [9] | [10] | [11] | [12] | [13] | [14] | [15] | [16] | [17] | [18] | [19]

CCN(CC)c1ccc(C=O)c(O)c1
not listed: [20]
inactive: all other assays above

NCC(F)(F)C(F)(F)C(F)(F)C(F)(F)C(F)(F)C(F)(F)C(F)(F)C(F)(F)F
not listed: [6]
inactive: all other assays above

CCN(CC)c1ccc(N=Nc2ccccc2)cc1
active: [2] 20 µM | [4] 16.9 µM | [5] 10.2 µM | [6] 20 µM | [7] 29.3 µM | [11] 27.7 µM | [13] 31.9 µM | [16] 4.07 µM | [17] 8.48 µM
not listed: [20]
inactive: all other assays above

O=C(O)CCC(F)(F)C(F)(F)C(F)(F)F
not listed: [6] | [20]
inactive: all other assays above

CCN(CC)c1ccc(C=O)cc1
not listed: [20]
inactive: all other assays above

FC(F)(F)C(F)(F)C(F)(F)C(F)(F)C(F)(F)C(F)(F)CC[Si](Cl)(Cl)Cl
not listed: [6] | [20]
inactive: all other assays above

OCC(F)(F)C(F)(F)C(F)(F)C(F)(F)C(F)(F)C(F)(F)CO
not listed: [6]
inactive: all other assays above

O=S(=O)(O)CCC(F)(F)C(F)(F)C(F)(F)C(F)(F)F
not listed: [6] | [20]
inactive: all other assays above

COC(F)(C(F)F)C(F)(F)F (stereo unspecified)
not listed: [6] | [20]
inactive: all other assays above

Cc1cc(O)c(C(C)(C)C)cc1C(C)(C)C
inactive: [2]
active: [1] 3.28 µM | [3] 5.31 µM | [4] 4.86 µM | [5] 6.09 µM | [6] 5.2 µM | [7] 5.28 µM | [8] 5.51 µM | [9] 5.33 µM | [10] 5.61 µM | [11] 5.21 µM | [12] 8.77 µM | [13] 3.5 µM | [14] 4.59 µM | [15] 5.37 µM | [16] 5.83 µM | [17] 3.85 µM | [18] 12.5 µM | [19] 4.22 µM

FC(F)(F)C(F)(F)C(F)(F)CC1CO1 (stereo unspecified)
not listed: [6] | [20]
inactive: all other assays above

NC(=O)C(F)(F)C(F)(F)C(F)(F)F
not listed: [6] | [20]
inactive: all other assays above

O=C(c1ccccc1)c1ccc(O)cc1O
not listed: [20]
inactive: all other assays above

O=C(O)C(F)(F)C(F)(F)C(F)(F)C(=O)O
not listed: [6] | [20]
inactive: all other assays above

O=C=Nc1cccc2c(N=C=O)cccc12
not listed: [20]
inactive: all other assays above

O=C=NCc1cccc(CN=C=O)c1
not listed: [20]
inactive: all other assays above

OCCCCC(F)(F)C(F)(F)C(F)(F)C(F)(F)F
not listed: [6] | [20]
inactive: all other assays above

CC(C)CCCC(C)CCO (stereo unspecified)
inactive: [1] | [2] | [4] | [7] | [12]
active: [3] 29.1 µM | [5] 14.4 µM | [6] 20 µM | [8] 28.6 µM | [9] 24.9 µM | [10] 32.5 µM | [11] 26 µM | [13] 32.2 µM | [14] 32.3 µM | [15] 32.1 µM | [16] 31.2 µM | [17] 30.9 µM | [18] 29.7 µM | [19] 29.6 µM

C=C(C)C(=O)OCC(F)(F)C(F)(F)C(F)(F)C(F)F
not listed: [6] | [20]
inactive: all other assays above

Cc1ccc(S(=O)(=O)C(I)I)cc1
inactive: [15]
active: [1] 2.2 µM | [2] 1.87 µM | [3] 7 µM | [4] 2.19 µM | [5] 6.58 µM | [6] 7.3 µM | [7] 5.39 µM | [8] 6.62 µM | [9] 6.81 µM | [10] 2.67 µM | [11] 5.4 µM | [12] 3.52 µM | [13] 2.61 µM | [14] 2.17 µM | [16] 2.78 µM | [17] 1.37 µM | [18] 5.05 µM | [19] 0.987 µM

CCOC(C=C(C)CCC=C(C)C)OCC
active: [1] 35.2 µM | [4] 31.5 µM | [10] 20 µM | [13] 20 µM | [14] 20 µM | [15] 10.3 µM | [16] 28.9 µM | [17] 33.7 µM | [18] 34.4 µM
inactive: [3] | [5] | [6] | [7] | [8] | [9] | [11] | [12] | [19]

O=C(O)C(F)(F)C(F)(F)C(F)(F)C(F)(F)C(F)(F)C(F)(F)C(F)F
not listed: [6] | [20]
inactive: all other assays above
